Measured values as given in PubChem BioAssay (NCI).
The panel holds about 83,000 compounds, 20% with a hit somewhere; the sample as a whole holds those more often.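 Percent growth is the endpoint: 0 to 100 indicates growth inhibition (40 means 60% inhibition), 0 means no net growth, and negative values indicate cell death.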 Values without a mark were called inactive. Active and inactive are the calls of the source.

Each molecule was assayed on SR leukemia (assay: NCI-60 one-dose screen, 48 h (100 = growth as untreated, 0 = no growth, -100 = all killed)). Conditions: 10 µM unless noted.
Protocol: Growth inhibition of the SR human tumor cell line is measured as a screen for anti-cancer activity. Cells are grown in 96 well plates and exposed to the test compound for 48 hours. Compounds are tested at a single concentration, which is 10^-5 M for most compounds. The reported endpoint is percent growth (GI% or GIPRCNT), where numbers from 0 - 100% represent growth inhibition, and numbers from -100% - 0 represent cell death. For example, a value of 40 represents 60% growth inhibition. A value of 0 means no net growth occurred over the course of the experiment. A value of -40 indicates 40% of cells at the beginning of the experiment died by the end of the experiment. A value of -100 means all cells are dead at the end of the experiment.
NCI-60 Human Tumor Cell Lines Screen was performed using the standard one-dose NCI protocol, which is described in more detail at https://dtp.cancer.gov/discovery_development/nci-60/default.htm.
Compounds with GIPRCNT values below 10 were considered active. Activity score was based on GIPRCNT using the following formula: […]
Score is 0 for GIPRCNT values of 100 or above, 50 for GIPRCNT values of 0, and 100 for GIPRCNT values of -100.

Structure (SMILES) | growth
Cc1ccc(NC2=C(Cl)C(=O)c3nc(C)ccc3C2=O)cc1 | 21.8%
O=C(N/N=C/[C@@H](O)[C@H](O)[C@H](O)CO)c1ccc(NC(=O)c2cccnc2)cc1 | 95.7%
COc1cc(C(=O)c2cnc(-c3c[nH]c4cccc(C)c34)[nH]2)cc(OC)c1OC | 4.87% (active)
COc1ccc(-c2nc(NCCO)[nH]c(=O)c2C#N)cc1 | 94.3%
O=c1c2cc(F)ccc2sc2c(NCCCNCCO)nc3ccc(F)cc3c12 | -25.8% (active)
CN1CCN(CC(=O)N2c3cccc4cccc(c34)N(C(=O)CN3CCN(C)CC3)C2c2cn(-c3ccccc3)nc2-c2cccc([N+](=O)[O-])c2)CC1 | -17.2% (active)
CCCCn1c(-c2ccc(C(=O)O/N=C(\N)c3ccc(OC)cc3)cc2)nc(-c2ccccc2)c1-c1ccccc1 | -47.4% (active)
COc1ccc(-c2[nH]c3ccc(OC)cc3c2/C=C(\C#N)S(=O)(=O)c2ccccc2)cc1 | 28.1%
COc1cc(/C=C/c2ccccc2)cc(OC)c1 | 86.7%
COc1cc(OCc2cccc(-c3ccc(C(O)c4nccs4)cc3)c2C)cc(OC)c1CNCCNC(C)=O (stereo not given) | 85.9%
COc1ccccc1/C=C1\Oc2cc(OCCN3CCC(Cc4ccccc4)CC3)ccc2C1=O | 5.96% (active)
COc1ccc(-c2nc3sc(-c4ccccc4)cn3n2)cc1 | 41.2%
O=C(Nc1ccc(I)cc1F)c1cc(I)ccc1O | 3.39% (active)
CCOC(=O)Nc1ccc(-c2nc(-c3cccc(OCCN4CCOCC4)c3)c(-c3ccnc(Br)c3)[nH]2)cc1 | -12.9% (active)
COc1cc(C(=O)c2cnc(-c3cccc4[nH]ccc34)[nH]2)cc(OC)c1OC | 13.9%
CCc1cccc2c3c(sc12)C(c1ccc(Cl)cc1)C(C#N)=C(N)O3 (stereo not given) | 13.6%
COc1ccc(C(=O)COC(=O)[C@H](C[Se][Se]C[C@H](NC(=O)c2ccc(Br)cc2F)C(=O)OCC(=O)c2ccc(OC)cc2)NC(=O)c2ccc(Br)cc2F)cc1 | -17.1% (active)
COc1cccc(/C=C2\C=C(c3ccccc3)N(Cc3ccccc3)C2=O)c1 | 10.9%
COc1cc2cc(Oc3ccc(NC(=O)Nc4ccc(Cl)c(Cl)c4)cc3)c(C)nc2cc1OCCN1CCOCC1 | 5.6% (active)
Cc1ccc(-c2nc(N3CCN(CC(=O)Nc4ccc(Cl)c(C(F)(F)F)c4)CC3)c3ccccc3n2)cc1 | 87.2%

Structure (SMILES) | growth
CC([C@H]1CCC2C3CCC4C[C@@H](NC=O)CC[C@]4(C)C3CC[C@@]21C)N(C)C (stereo not given in full) | -38.7% (active)
COc1ccc(-c2nc(NN)c3c(C)nn(-c4ccc(F)cc4)c3n2)cc1 | 28.3%
CC1(C)C2CC1C1(/C=N\Nc3ccccc3)C(C2)C(C#N)(C#N)C1(C#N)C#N (stereo not given) | 92.4%
Cc1ccc(C(CC(=O)O)c2c(C)[nH][nH]c2=O)cc1 (stereo not given) | 99%
Cc1nn(-c2ccccc2)c(-n2ccnc2)c1/C=N/Nc1nc(-c2ccc(Cl)c(Cl)c2)cs1 | 41.2%
C/C(=C(/c1ccccc1)c1ccc(N2C(=O)c3cccc4c(N5CCN(C)CC5)ccc(c34)C2=O)cc1)c1ccccc1 | -9.19% (active)
COc1cccc(Cc2cc(-c3ccccc3)nn(CC(=O)c3ccccc3)c2=O)c1 | 0.342% (active)
O=C1c2cccc3cccc(c23)C(=O)N1Nc1nc(NC2CCCCC2)nc(N2CCOCC2)n1 | 91%
C(=N/Nc1ncnc2nc[nH]c12)/c1ccccn1 | 25.7%
O=C(N/N=C/[C@H](O)[C@H](O)[C@H](O)CO)c1ccc(NC(=O)c2cccnc2)cc1 | 99.9%
CN(C)CCN1CCN(c2ncccc2C2Nc3ccccc3-n3cccc32)CC1 (stereo not given) | 98.3%
CCOC(=O)CCN(C(=O)Nc1ccccc1)C1CCCCC1 | 129%
CCOc1cccc(NC2=C(Br)C(=O)C(C)=C(C)C2=O)c1 | 74.7%
[O-][n+]1c2ccccc2[n+]([O-])c2c3ccccc3[nH]c21 | 95.6%
CC(C)n1cnc2c(Nc3cccc(Cl)c3)nc(N[C@H]3CCCC[C@@H]3N)nc21 | 13.9%
CCCCCCn1c(-c2ccc(C(=O)O/N=C(\N)c3ccc(OC)cc3)cc2)nc(-c2ccccc2)c1-c1ccccc1 | -37.5% (active)
Nc1ccccc1-c1cc2c(c3c1[nH]c1ccccc13)CCCCC2 | 94.2%
NCCNc1nc2ccccc2c2c(=O)c3cc(F)ccc3sc12 | -20.5% (active)
O=c1cc(SCc2ccccc2)nc[nH]1 | 127%
Cc1c(C(=O)/C=C/Nc2c(Cl)cc(S(N)(=O)=O)cc2Cl)sc2nc3ccccc3n12 | 110%
